# Test results from ChEMBL document CHEMBL1201862, “PubChem BioAssay data set” (2004).
# The campaign covered roughly 400,000 compounds. About 2,100 (0.53%) were called active. Inconclusive results (about 14%) are left out. No rule for the calls is given here. The full list was thinned out, with actives kept by preference.
# Target: Ataxin-2 (Homo sapiens) (UniProt Q99700)
# Experiment: qHTS for Inhibitors of ATXN expression.
# Type: functional
# Chain of Ataxin-2 (Homo sapiens) (Q99700 whole entry): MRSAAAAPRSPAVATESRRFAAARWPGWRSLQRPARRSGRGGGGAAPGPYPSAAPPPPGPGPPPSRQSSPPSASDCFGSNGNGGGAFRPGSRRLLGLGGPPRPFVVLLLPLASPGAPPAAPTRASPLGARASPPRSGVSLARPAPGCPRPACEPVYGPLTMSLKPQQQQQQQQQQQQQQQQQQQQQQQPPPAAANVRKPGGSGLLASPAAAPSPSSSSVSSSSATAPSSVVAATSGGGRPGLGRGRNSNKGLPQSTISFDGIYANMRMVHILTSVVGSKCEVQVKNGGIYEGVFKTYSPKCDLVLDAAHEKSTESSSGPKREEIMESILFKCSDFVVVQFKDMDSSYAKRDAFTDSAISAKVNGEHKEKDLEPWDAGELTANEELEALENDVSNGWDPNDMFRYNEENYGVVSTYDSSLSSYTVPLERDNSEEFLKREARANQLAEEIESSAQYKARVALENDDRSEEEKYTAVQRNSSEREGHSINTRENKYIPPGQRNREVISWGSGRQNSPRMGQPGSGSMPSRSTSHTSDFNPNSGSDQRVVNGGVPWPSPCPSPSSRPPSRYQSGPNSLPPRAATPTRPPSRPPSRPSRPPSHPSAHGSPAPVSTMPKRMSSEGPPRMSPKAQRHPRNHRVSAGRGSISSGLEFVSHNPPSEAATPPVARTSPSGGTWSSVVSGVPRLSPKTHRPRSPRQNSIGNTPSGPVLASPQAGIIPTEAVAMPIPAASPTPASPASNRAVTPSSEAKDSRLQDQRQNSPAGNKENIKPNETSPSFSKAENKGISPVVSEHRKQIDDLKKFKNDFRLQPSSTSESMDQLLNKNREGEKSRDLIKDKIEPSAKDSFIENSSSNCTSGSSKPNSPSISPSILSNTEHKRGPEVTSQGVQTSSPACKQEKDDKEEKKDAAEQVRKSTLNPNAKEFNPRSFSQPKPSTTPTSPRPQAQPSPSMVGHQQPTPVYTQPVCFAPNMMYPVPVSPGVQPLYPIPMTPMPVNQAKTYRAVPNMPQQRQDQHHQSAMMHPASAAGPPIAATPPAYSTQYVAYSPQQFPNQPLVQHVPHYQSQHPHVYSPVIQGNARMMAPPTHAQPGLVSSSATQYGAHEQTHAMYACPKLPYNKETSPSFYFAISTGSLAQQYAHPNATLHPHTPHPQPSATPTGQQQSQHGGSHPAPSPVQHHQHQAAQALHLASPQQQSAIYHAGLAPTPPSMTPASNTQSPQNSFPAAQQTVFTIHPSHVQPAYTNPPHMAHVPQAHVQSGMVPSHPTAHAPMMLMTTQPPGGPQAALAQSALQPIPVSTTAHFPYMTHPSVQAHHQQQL
row,Structure (SMILES),Potency
1,COC(=O)[C@]12CCCCC=C1N(Cc1ccc(Cl)cc1Cl)C(=O)[C@H](CC(=O)NCc1ccc(OC)c(OC)c1)C2,25.1 µM (active)
2,Cc1cc(C(=O)NCCN2CCOCC2)c2ccccc2n1,inactive
3,COc1cc(OC)cc(N2C(=O)CSCC2=O)c1,inactive
4,O=C(Cn1ncc(Cl)c(Cl)c1=O)c1ccc2c(c1)OCCO2,42.3 µM (active)
5,COC(=O)C(N)Cc1ccc(OC)c([N+](=O)[O-])c1 (stereo unspecified),inactive
6,CCc1nc2ccccc2c(C(=O)OCC(=O)C(C)(C)C)c1C,inactive
7,COc1cc(OC)c(OC)cc1CNCC1COc2ccccc2O1 (stereo unspecified),inactive
8,CCCC(=O)n1nc(-c2ccc(C)cc2)nc1NCc1ccco1,inactive
9,COc1ccc(CN2C(=O)c3cccnc3C2=O)cc1S(=O)(=O)N1CCOc2ccc(C)cc21,inactive
10,Cc1ccc(C(=O)O)cc1-c1ccc(/C=C2\SC(=O)N(CC(=O)Nc3ccc4c(c3)OCO4)C2=O)o1,inactive
11,O=c1cc(CN2CCN(Cc3ccccc3)CC2)c2ccc(O)c(O)c2o1,inactive
12,COC(=O)Cc1c(C)c2ccc3c(c2oc1=O)CN(Cc1ccc(C)cc1)CO3,inactive
13,CCOC(=O)c1cc2c(=O)n3ccccc3nc2n(Cc2ccco2)/c1=N\C(=O)c1ccc(F)cc1,inactive
14,C=CCN1c2ccccc2Sc2cnccc21,inactive
15,CC(C)Cn1nc(NC(=O)c2cccc(Cl)c2)c2cc3ccccc3nc21,inactive
16,Cc1ccc(OCCNC(=O)c2ccccc2F)cc1,inactive
17,CCCCn1c(NC(=O)c2ccccc2)c(C#N)c2nc3ccccc3nc21,inactive
18,Nc1ccc(C(=O)N/N=C\c2ccc(OC(=O)c3ccccc3Cl)cc2)cc1,inactive
19,CCCCCc1c(-c2ccccc2F)ncn1CCc1ccccc1OC,28.2 µM (active)
20,CCOc1ccccc1NC(=O)c1ccc2c(O)c(S(=O)(=O)c3ccccc3)c(O)nc2c1,inactive
21,CCOC(=O)N1CCC(NS(=O)(=O)c2ccc(C)cc2)CC1,inactive
22,COc1ccc(Cn2cc(C(=O)c3ccc(C)c(C)c3)c(=O)c3ccccc32)cc1,31.6 µM (active)
23,COCC(C)n1c(SCc2cc(=O)n3cc(C)ccc3n2)nc2ccccc2c1=O (stereo unspecified),inactive

row,Structure (SMILES),Potency
1,COc1ccc(C(=O)/C=C/C(=O)N(CC(=O)NC2CCCCC2)Cc2ccc(F)cc2)c(O)c1,28.2 µM (active)
2,O=C1CN2CCC1C/C2=C\c1ccnc2c(Cl)cccc12 (stereo unspecified),inactive
3,Cc1ccc(S(=O)(=O)N2CCCc3cc(NS(=O)(=O)c4ccc(F)cc4)ccc32)cc1,39.8 µM (active)
4,CCc1cc(=O)oc2c(C)c3c(cc12)CN(CCc1ccccc1OC)CO3,inactive
5,CN1CCN(c2ccc(-c3cc(NC=O)c4ncc(-c5ccc(F)c(Cl)c5)n4c3)cc2)CC1,inactive
6,CCc1c(C)c2cc(Cl)c(O)c(CN(C)C)c2oc1=O,inactive
7,Cc1ccc(N2C(=O)c3cccc4c(N5CCN(C)CC5)ccc(c34)C2=O)c2cccnc12,inactive
8,N#Cc1c(C(F)(F)F)cc(O)n2c1nc1ccccc12,inactive
9,C=CCN1C(=O)/C(=C/c2ccc(O)cc2)S/C1=N/c1nccs1,inactive
10,N#C/C(=C\Nc1ccc2c[nH]nc2c1)c1nc(-c2ccc(Cl)cc2)cs1,inactive
11,COc1ccc(OCC(O)CNC(=O)c2c(-c3ccccc3)noc2C)cc1 (stereo unspecified),inactive
12,Cc1cc(C)n(-c2cc(C(C)(C)C)nc3c(-c4ccccc4)cnn23)n1,inactive
13,C=C(C(=O)c1ccccc1)C(C)CC(=O)c1ccccc1 (stereo unspecified),15.8 µM (active)
14,FC(F)(F)c1cc(-c2cccs2)nc2cc(-c3cccs3)nn12,inactive
15,O=C(CCl)Nc1cccc(Oc2ccccc2)c1,8.44 µM (active)
16,CC(=O)C(=Cc1ccc(-c2ccccc2)cc1)C(=O)c1ccccc1,28.2 µM (active)
17,COc1ccc(/C=N/OCC(=O)N=Nc2c(O)[nH]c3ccc(Br)cc23)cc1,inactive
18,Cc1ccc(S(=O)(=O)c2c(C)nn(C(C)(C)C)c2OC(=O)C(C)C)cc1,inactive
19,COc1cccc(Nc2nc(C(N)Cc3ccc(C(F)(F)F)cc3)cs2)n1 (stereo unspecified),31.6 µM (active)
20,COCCCNc1c(O)nc2cccc3c2c1-c1ccccc1C3=O,inactive
21,Cc1ccc(NC(=O)CN2C(=O)S/C(=C\c3ccc(-c4cccc(C(=O)O)c4C)o3)C2=O)cc1C,inactive
22,COc1ccc2c(c1)CCc1cn3ncc(C#N)c3nc1-2,inactive
23,CC(C)OC(=O)c1ccc(NCc2cc(O)ccc2O)cc1,29.9 µM (active)

row,Structure (SMILES),Potency
1,COc1ccc(CCNC(=O)c2ccc3c(Cl)c4c(nc3c2)CCCC4)cc1OC,31.6 µM (active)
2,CCOC(=O)C(CC)Sc1ccc2nnc(-c3cccnc3)n2n1 (stereo unspecified),inactive
3,CCCCN(C)CCCNC(=O)C1CCN(c2nc3ccc(CC)cc3s2)CC1,28.2 µM (active)
4,CN(Cc1nc(-c2cnccn2)no1)C1CC(C)(C)NC(C)(C)C1,inactive
5,COc1ccc(C(=O)NCC(=O)OCC(=O)NCc2ccco2)cc1,inactive
6,Cc1cccc(OCCn2cc(/C=N/NC(=O)c3ccncc3)c3ccccc32)c1,inactive
7,COCCNC(=O)c1c(N)n(-c2cccc(C)c2)c2nc3ccccc3nc12,inactive
8,CCN(CC)c1ccc(/C=C(\C#N)c2ccccn2)cc1,inactive
9,COc1ccc(N2CCN(C(=O)[C@H](C)NC(=O)c3ccccc3Cl)CC2)cc1,inactive
10,CN1CCN(CCOCCOc2c(Cl)cc(Cl)cc2Cl)CC1,inactive
11,O=C(COC(=O)c1ccc2ccccc2c1)NCCCc1ccccc1,inactive
12,Nc1c(C(=O)NCc2ccc(Cl)cc2)sc2nc3c(c(C(F)(F)F)c12)CCC3,inactive
13,N#Cc1ccc(C(=O)CSc2nnc(O)n2-c2cccnc2)cc1,inactive
14,COc1ccccc1/C=C/C1(C(=O)NC2CCCC2)CC(=O)N1c1ccc(F)cc1 (stereo unspecified),14.1 µM (active)
15,Cc1cccn2c(=O)c3cc(S(=O)(=O)c4ccccc4)c(=N)n(Cc4ccco4)c3nc12,inactive
16,C/C(=N\OCC(=O)Nc1ccccc1C(=O)O)c1cccs1,inactive
17,Cc1csc(NC(=O)C2CCN(C(=O)c3ccccc3C)CC2)n1,inactive
18,O=C(OCCOc1ccccc1Cl)c1cc(S(=O)(=O)N2CCCCC2)ccc1N1CCOCC1,inactive
19,CC(C)(C)NCC(O)CON=C1c2ccccc2-c2ccccc21 (stereo unspecified),inactive
20,COc1ccc(C2C=C(c3ccccc3)Nc3nnnn32)cc1 (stereo unspecified),inactive
21,COc1ccc(NC(S)=Nc2ccc3nsnc3c2)cc1,inactive
22,O=[N+]([O-])c1ccc(-c2ccc(/C=N/Nc3nc(N4CCCCC4)nc(N4CCCCC4)n3)o2)cc1,inactive
23,COc1ccc(NC(=O)CSc2c3c(nc4cc(Cl)ccc24)CCCC3)cc1OC,31.6 µM (active)

row,Structure (SMILES),Potency
1,COc1cccc(C2NC(=O)CCC2[N+](=O)[O-])c1 (stereo unspecified),inactive
2,O=C(Cn1c(=O)c(=O)n(Cc2ccccc2)c2ccc(Cl)cc21)NCC1CCCO1 (stereo unspecified),inactive
3,COc1cc2ccccc2nn1,inactive
4,Nc1cc2sc(-c3ccc(C(=O)O)cc3)nc2cc1Cl,inactive
5,O=C(Cc1cc(=O)oc2cc(O)ccc12)NCC1CCC(C(=O)O)CC1 (stereo unspecified),inactive
6,CCCN(C(=O)c1cccc(S(=O)(=O)N2CCCc3ccccc32)c1)C1CCS(=O)(=O)C1 (stereo unspecified),inactive
7,O=C(/C=C/c1cn(CC(O)CN2CCCCC2)c2ccccc12)c1ccccc1 (stereo unspecified),inactive
8,Cc1cc(N2CCN(C(=O)c3ccco3)CC2)n2nc(-c3cccc(Cl)c3)cc2n1,35.5 µM (active)
9,COc1ccc(CC(=O)NNC2=Nc3cccc4cccc2c34)cc1,inactive
10,CCCCC[C@@H](C)N1C[C@@H](COCc2ccccc2)Oc2cc(N3CC[C@@H](O)C3)ccc2S1(=O)=O,25.1 µM (active)
11,Cc1c(C)c2ccc(O[C@@H]3O[C@H](CO)[C@@H](O)[C@H](O)[C@H]3O)c(C)c2oc1=O,inactive
12,COc1ccc(CCNC2=CC(=O)N(c3ccc(F)cc3)C2=O)cc1,inactive
13,Nc1cccc2c1C(=O)N(C(=O)c1cccc(S(=O)(=O)N3CCCCCC3)c1)C2=O,inactive
14,COc1ccc(-n2c(=O)c(CCC(=O)NCCc3ccccc3F)nc3ccccc32)cc1,inactive
15,Cc1ccc2oc(C(=O)NCC(c3ccc(Cl)cc3)N3CCOCC3)c(C)c2c1 (stereo unspecified),39.8 µM (active)
16,C=CCn1c(=O)[nH]c2nc3cc(/N=C/N(C)C)c(C)cc3nc2c1=O,inactive
17,CCOC(=O)c1c(C)nc2sc(C(=O)Nc3ccccc3)c(N)c2c1-c1ccc(OC)cc1,inactive
18,Cn1c(C(=O)NCCN2CCOCC2)cc2c(=O)n3ccccc3nc21,inactive
19,CCCNC(=O)C[S+]([O-])Cc1nc(-c2ccccc2C)oc1C (stereo unspecified),inactive
20,CCOc1ccc(N2C(=O)/C(=C\NNc3nnc(C)c(O)n3)c3ccccc3C2=O)cc1,inactive
21,Nc1ccc(N=Nc2ccc(O)cc2)c(N)n1,21.2 µM (active)
22,O=C1/C(=C\c2cc([N+](=O)[O-])ccc2O)SC(=S)N1Cc1ccc(Cl)cc1,35.5 µM (active)
23,Cc1ccc(Cl)cc1-n1c(=O)c2sc3ccccc3c2n(CC(=O)NC2CCCC2)c1=O,11.2 µM (active)

row,Structure (SMILES),Potency
1,COCc1cc(C)nc2sc(C(=O)Nc3nccs3)c(N)c12,inactive
2,CCC(C)NCC(=O)Nc1ccc(-c2nc3cc(NC(=O)CNC(C)CC)ccc3o2)cc1 (stereo unspecified),22.4 µM (active)
3,Cc1sc2ncn(CC(=O)NCCCC(=O)N3CCN(Cc4ccc5c(c4)OCO5)CC3)c(=O)c2c1C,inactive
4,COc1ccc([N+](=O)[O-])cc1NC(=O)C(C)OC(=O)CN1C(=O)C2CC=CCC2C1=O (stereo unspecified),inactive
5,CCN(CC)CCOc1ccc2c(c1)C(=NNC(=O)c1ccccn1)c1cc(OCCN(CC)CC)ccc1-2,39.8 µM (active)
6,Cc1cc(NC(=O)CN(C)S(=O)(=O)c2ccc3c(c2)CCCC(=O)N3)ccc1Br,31.6 µM (active)
7,O=C(CSc1nnnn1C1CC1)N1CCN(c2ccc(O)cc2)CC1,inactive
8,O=C(NCc1ccc2c(c1)OCO2)c1ccc(Cl)s1,inactive
9,O=C(O)c1cc2c(cc1NC(=O)C1CCCC1)OCCO2,inactive
10,O=C(NCCCN1CCN(c2ccc(F)cc2)CC1)c1ccc2nc(Cc3ccccc3)oc2c1,20 µM (active)
11,O=C(O)c1cc(N/N=C/C=C/c2ccccc2)ccc1Cl,inactive
12,COc1cc(C(=O)Nc2ccc(Br)cc2C(=O)c2cc(OC)c(OC)c(OC)c2)cc(OC)c1OC,inactive
13,O=[N+]([O-])c1cccc(NC(=S)N2CCOCC2)c1,inactive
14,COc1ccc(Cl)cc1CC1(C)C(=O)Nc2ccc(S(=O)(=O)NC3CCCCC3)cc21 (stereo unspecified),35.5 µM (active)
15,CCc1nc(N2CCN(C(=O)CCl)CC2)c2c3c(sc2n1)CC(C)CC3 (stereo unspecified),35.5 µM (active)
16,CCOc1ccc(NS(=O)(=O)c2ccc(C(=O)NCC3CCCO3)cc2)cc1 (stereo unspecified),inactive
17,CCCCCc1c(-c2ccccc2OC)ncn1CCc1ccccc1OC,31.6 µM (active)
18,O=C(COc1ccccc1C(=O)NCc1ccncc1)Nc1ccc(Br)cc1,inactive
19,CCOC(=O)c1c(-c2ccc(C)cc2)csc1NC(=O)/C(C#N)=C/c1ccc(O)c(OC)c1,inactive
